The results in this text go back to PubChem BioAssay (NCI).

Molecules are shown by their SMILES. About 83,000 compounds went through this panel and 20% of them were active in at least one assay; those are over-represented in the sample as a whole.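 Growth was measured after 48 h exposure to one concentration of compound in 96-well plates. Values under 10 count as active.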 A number with no mark means an inactive call. Activity calls are given as the source filed them.

Some test systems named below: T-47D breast; BT-549 breast; MDA-MB-435 melanoma; SW-620 colon; MCF7 breast; HCT-116 colon; HCC-2998 colon; KM12 colon.
Assay in all cases: NCI-60 one-dose screen, 48 h (100 = growth as untreated, 0 = no growth, -100 = all killed)
Holding throughout (conditions): 10 µM unless noted

As to `Cc1nn(-c2ccccc2)c(Cl)c1/C=N\N=c1/sc2ccccc2n1C`, the growth in the test on T-47D breast was 93.7%; with BT-549 breast it was 92.8%; in the test on MDA-MB-435 melanoma it was 102%; in the test with SW-620 colon it was 101%; in the test on MCF7 breast, 97%; in the test on HCT-116 colon it was 84.5%. Moreover, the growth in the test with HCC-2998 colon was 101%; with KM12 colon, 106%.
For `O=C1Nc2cc(Cl)ccc2/C1=C\c1c(-c2ccc(F)cc2)nc2ccccn12`, the growth with T-47D breast was 24.2%; in the test with BT-549 breast, 21.6%; in the test on MDA-MB-435 melanoma, -55% (active); in the test on SW-620 colon it was 9.82% (active); in the test with MCF7 breast, 2.1% (active); with HCT-116 colon, -80.1% (active). The values for the growth in the test on HCC-2998 colon and in the test with KM12 colon were 31.5% and -1.1% (active), respectively.
With `CCOC(=O)c1cc(C(=O)c2ccc(Br)cc2)n2ccc(/C=C/c3cc[n+](CC(=O)c4ccc(OC)cc4)cc3)cc12`, the growth in the test on T-47D breast is 90.1%; in the test with BT-549 breast, 109%; with MDA-MB-435 melanoma it was 101%; with SW-620 colon it was 48.6%; with MCF7 breast, -9.87% (active); in the test with HCT-116 colon it was 37.7%. Moreover, the figures for the growth with HCC-2998 colon and with KM12 colon were 95.1% and 99.2%, respectively.
For the molecule `COc1cc(C(=O)Nc2cc3c(cc2Oc2cc(C)cc(C)c2)C(=O)N(C)[C@@H](CC(=O)N(C)O)C(=O)N3)c(Br)c(OC)c1OC`, the growth was 1.62% (active) in the test on T-47D breast; -30.2% (active) with BT-549 breast; -86.2% (active) in the test with MDA-MB-435 melanoma; -2.61% (active) in the test on SW-620 colon; -14.8% (active) in the test on MCF7 breast; -35.5% (active) in the test with HCT-116 colon. The values for the growth in the test on HCC-2998 colon and in the test on KM12 colon were -45.6% (active) and -28.6% (active), respectively.
For `C=C1C(=O)O[C@H]2[C@H]1CC/C(COC(=O)NCC(C)c1ccc(CC(C)C)cc1)=C\CC[C@@]1(C)O[C@@H]21` (stereo not given in full), the growth in the test with T-47D breast was -50% (active); with BT-549 breast, -42.4% (active); with MDA-MB-435 melanoma, -88.7% (active); in the test on SW-620 colon, -58.7% (active); with MCF7 breast it was 13.7%; in the test on HCT-116 colon it was -83% (active). Also, the growth in the test on HCC-2998 colon was 59.5%; in the test with KM12 colon, -3.31% (active).
As for `Clc1ccc(-c2ccc(CNCC3CCNCC3)o2)c(-c2ccccc2)c1`, the growth in the test with T-47D breast is -75.2% (active); with BT-549 breast, -5.56% (active); in the test on MDA-MB-435 melanoma, -92% (active); with SW-620 colon, -85.9% (active); in the test on MCF7 breast, -73.9% (active); in the test on HCT-116 colon it was -87.2% (active). For the same molecule, the figures for the growth in the test on HCC-2998 colon and with KM12 colon were -77.6% (active) and -84.2% (active), respectively.
Regarding `CNCCOc1nc2c3cnccc3cc(-c3cc(OC)c(OC)c(OC)c3)c2c2ccncc12`, the growth in the test on T-47D breast was -12.4% (active); with BT-549 breast, -45.5% (active); in the test on MDA-MB-435 melanoma it was -90.1% (active); with SW-620 colon, 3.63% (active); in the test with MCF7 breast it was -0.459% (active); in the test on HCT-116 colon, -89.9% (active). Also, the growth with HCC-2998 colon is -77% (active); in the test on KM12 colon, 5.03% (active).
Consider `COc1cc2cc(Oc3cccc(NC(=O)Nc4cc(C(F)(F)F)cc(C(F)(F)F)c4)c3)c(C)nc2cc1OC`, for which the growth in the test on T-47D breast is 7.52% (active); in the test on BT-549 breast it was 1.44% (active); with MDA-MB-435 melanoma, -2.55% (active); in the test with SW-620 colon, 15.9%; in the test on MCF7 breast it was 0.59% (active); with HCT-116 colon it was 3.73% (active). Also, the growth with HCC-2998 colon is 21.3%; with KM12 colon, 5.61% (active).
`O=C(c1nnc(Nc2ccccc2Br)o1)c1c[nH]c2ccccc12`: the growth in the test on T-47D breast is 79.6%; in the test with BT-549 breast, 103%; in the test with MDA-MB-435 melanoma, 101%; in the test with SW-620 colon it was 98.7%; in the test on MCF7 breast it was 77.2%; with HCT-116 colon it was 88.4%. For the same molecule, the results for the growth in the test with HCC-2998 colon and with KM12 colon were 88.6% and 81.7%, respectively.
Turning to `O=C(CSc1nc2ccccc2[nH]1)NCc1ccccc1`, the growth with T-47D breast is 92%; in the test with BT-549 breast, 105%; in the test on MDA-MB-435 melanoma it was 95.8%; in the test with SW-620 colon, 99.2%; with MCF7 breast, 95.5%; in the test with HCT-116 colon, 107%. The figures for the growth in the test with HCC-2998 colon and with KM12 colon were 102% and 105%, respectively.
Consider `COc1cc(/C=C\c2cc(OC)c(OC)c(OC)c2)cc(NC(=O)/C=C/c2cc(OC)c(OC)c(OC)c2)c1OC`, for which the growth was 19.6% with T-47D breast; 26.2% in the test on BT-549 breast; -13.1% (active) in the test with MDA-MB-435 melanoma; 57% in the test with SW-620 colon; 27.6% in the test with MCF7 breast; 41.1% with HCT-116 colon. The growth with HCC-2998 colon was 70.8%; in the test with KM12 colon, 28.7%.
For the molecule `O=C1c2ccccc2C(=O)c2c([N+](=O)[O-])ccc(Cl)c21`, the growth was 46.7% in the test with T-47D breast; 88.5% in the test on BT-549 breast; 106% in the test with MDA-MB-435 melanoma; 28.9% with SW-620 colon; 71.7% in the test on MCF7 breast; 63.6% in the test with HCT-116 colon. Also, the growth was 104% in the test on HCC-2998 colon and 79.1% in the test on KM12 colon.
Regarding `COc1cc(C2=NN(C(C)=O)C(c3cc(OC)c(OC)c(OC)c3)C2)ccc1O` (stereo not given), the growth in the test with T-47D breast is 45.6%; with BT-549 breast, 23.1%; in the test on MDA-MB-435 melanoma, -76% (active); in the test with SW-620 colon, 12.4%; in the test with MCF7 breast it was 8.15% (active); in the test with HCT-116 colon, 6.96% (active). For the same molecule, the growth in the test on HCC-2998 colon was -49.3% (active); with KM12 colon it was 2.51% (active).
As for `COc1ccc(C(=O)Cn2c(C(=O)c3ccccc3)nc3ccccc32)cc1`, the growth in the test on T-47D breast is 38.1%; in the test with BT-549 breast, 51.7%; in the test on MDA-MB-435 melanoma, -43.3% (active); in the test with SW-620 colon, 10.6%; in the test on MCF7 breast it was 17.5%; in the test with HCT-116 colon, 15.7%. For the same molecule, the growth in the test with HCC-2998 colon was 26.5%; in the test on KM12 colon it was 20.4%.
Consider `CC(C)(C)CC(C)(C)n1nnnc1C(NC12CC3CC(CC(C3)C1)C2)c1ccccc1` (stereo not given), for which the growth in the test on T-47D breast was 73.5%; in the test with BT-549 breast it was 93.2%; in the test on MDA-MB-435 melanoma, 98.3%; in the test on SW-620 colon, 98.9%; in the test with MCF7 breast, 88.9%; in the test with HCT-116 colon, 66.8%. Moreover, the growth in the test on HCC-2998 colon is 104%; in the test on KM12 colon, 101%.
